Experimental findings from ChEMBL document CHEMBL3433997, “St. Jude Leishmania screening dataset” (2016) are described below.

The structures appear in SMILES notation.

Common to all, as to type: functional
Test [1] addresses Solute carrier family 2, facilitated glucose transporter member 1 (Homo sapiens) (UniProt P11166). Briefly: ST_JUDE_LEISH: Cytotoxicity at 2uM final concentration against transgenic Leishmania Mexicana promastigotes LmGLUT1 that are glucose transport deficient and complemented with the human glucose transporter GLUT1. Activity is measured by DNA content using SYBR green in vitro.

For test [2], the target named is Hexose transporter 1 (Plasmodium falciparum) (UniProt O97467). Briefly: ST_JUDE_LEISH: Cytotoxicity at 2uM final concentration against transgenic Leishmania Mexicana promastigotes LmPfHT that are glucose transport deficient and complemented with the Plasmodium falciparum hexose transporter. Activity is measured by DNA content using SYBR green in vitro.
In test [3] the target is Glucose transporter (Leishmania mexicana) (UniProt O61059). Briefly: ST_JUDE_LEISH: Cytotoxicity at 2uM final concentration against transgenic Leishmania Mexicana promastigotes LmGT2 that are glucose transport deficient and complemented with the L. Mexicana glucose transporter 2. Activity is measured by DNA content using SYBR green in vitro.

Solute carrier family 2, facilitated glucose transporter member 1 (Homo sapiens), sequence (P11166 whole entry): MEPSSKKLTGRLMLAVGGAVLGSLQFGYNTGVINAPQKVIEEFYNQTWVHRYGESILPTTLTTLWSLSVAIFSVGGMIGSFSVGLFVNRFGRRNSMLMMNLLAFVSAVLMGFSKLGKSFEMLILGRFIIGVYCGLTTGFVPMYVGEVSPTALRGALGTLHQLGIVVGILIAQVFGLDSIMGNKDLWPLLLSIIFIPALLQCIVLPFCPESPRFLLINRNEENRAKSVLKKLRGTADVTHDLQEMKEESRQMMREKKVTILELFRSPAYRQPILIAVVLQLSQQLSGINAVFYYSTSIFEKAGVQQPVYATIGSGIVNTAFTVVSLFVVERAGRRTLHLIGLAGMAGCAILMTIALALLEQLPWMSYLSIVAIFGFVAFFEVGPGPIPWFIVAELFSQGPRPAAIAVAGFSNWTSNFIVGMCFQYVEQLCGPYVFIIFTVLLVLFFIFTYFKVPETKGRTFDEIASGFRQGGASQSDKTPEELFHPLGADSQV

By inhibition is commonly meant the drop in the measured response relative to a control, in per cent. As for `Cc1cccc(Nc2c(-c3cc(Br)ccc3O)nc3ncccn23)c1`, the inhibition was 0.12% in test [1], -0.3% in test [2] and -1.33% in test [3].
For `COc1cccc(CNC(=O)c2cccc(-c3cccc(CN4CCC(N5CCCC5)CC4)c3)n2)c1`, the figures for the inhibition in test [1], in test [2] and in test [3] were 4.26%, 4.42% and 6.93%, respectively.
In the case of `COc1ccc2c(NN=Cc3cccc(F)c3)ccnc2c1`, the inhibition came out at 2.99% in test [1], 2.22% in test [2] and 4.14% in test [3].
With `N#Cc1ccc2[nH]cc(-c3cn4cc(SC5CCCC5)ccc4n3)c2c1`, the results for the inhibition in test [1], in test [2] and in test [3] were 0.43%, 1.11% and 1.09%, respectively.
Consider `COc1ccc2[nH]c(C)cc(=NN=Cc3ccncc3)c2c1`, for which the inhibition in test [1] is 3.45%; in test [2], -0.44%; in test [3] it was 4.43%.
With `c1ccc(-c2ccc(CNCCCNc3nc4ccccc4[nH]3)cc2)cc1`, the inhibition in test [1] was 4.26%; in test [2], 9.56%; in test [3], 6.92%.
Consider `COc1ccccc1CNC(=O)c1cc(Br)cc(N2CCN(c3ccncc3)CC2)c1`, for which the inhibition in test [1] came to 1.71%; in test [2], 2.47%; in test [3], 0.83%.
For `CC(=O)Nc1cccc(C(=O)Nc2cccc(-c3cccc(-c4nc5ccccc5[nH]4)c3)c2)c1`, the inhibition worked out at 16.4% in test [1], 15.5% in test [2] and 17.4% in test [3].
With `CC1(CCc2ccccc2)N=C(N)N=C(N)C1c1ccc(Cl)c(Cl)c1` (stereo not drawn), the inhibition in test [1] worked out at 9.55%; in test [2], 9.47%; in test [3], 8.62%.
Regarding `CCS(=O)(=O)c1ccc(OC)c(Nc2nccc(-c3c(-c4cccc(NC(=O)c5c(F)cccc5F)c4)nn4ncccc34)n2)c1`, the inhibition in test [1] is 6.13%; in test [2], 3.41%; in test [3], 2.02%.
`CCCCc1cc(NCC)nc(Nc2ccc(OC)cc2)n1`: the inhibition in test [1] was determined as 20.3%; in test [2] it was 10.1%; in test [3], 5.43%.
As to `C=CCCCNCC(NCCCNc1cc(=O)c2ccccc2[nH]1)c1cc(Br)cc(Br)c1` (stereo not drawn), the inhibition in test [1] was -2.22%; in test [2], -0.98%; in test [3], 0.77%.
As for `Cc1ccc(-c2nc3cc(C(=O)NC4CCC(N5CCCc6ccc(C#N)cc6C5)CC4)ccc3[nH]2)cc1` (stereo not drawn), the inhibition in test [1] was -1.44%; in test [2] it was -0.52%; in test [3] it was 5.12%.
On to `Cc1ccc(C(=O)c2oc3ccc4c(C)cc(=O)oc4c3c2C)cc1`, for which the values for the inhibition in test [1], in test [2] and in test [3] were -0.73%, -0.13% and 0.22%, respectively.
For the compound `CCOC(=O)c1ccc(NC(=O)NC2CCN(CCCCCNC(=O)/C=C/c3ccc(Cl)c(Cl)c3)C2)cc1` (stereo not drawn), the inhibition in test [1] worked out at 2.05%; in test [2] it was 0%; in test [3], 0.92%.
On to `COc1ccc(C(=O)Nc2cc(Br)c3c(c2)CNCC3)cc1Br`, for which the inhibition came out at 2.73% in test [1], 3.54% in test [2] and 1.69% in test [3].
Consider `O=C(CC1CCCC1)Nc1ccc2c(c1)CCC2`, for which the inhibition in test [1] was determined as 2.83%; in test [2] it was 3.17%; in test [3] it was 1.69%.
Regarding `O=C(NC1CCN(Cc2ccc(F)cc2)CC1)c1ccc(-c2cccc(C(F)(F)F)c2)s1`, the results for the inhibition in test [1], in test [2] and in test [3] were 9.61%, 9.88% and 1.44%, respectively.
Turning to `C[C@@H]([C@@H](CCCc1ccc(Cl)cc1)C(=O)N[C@H](C(=O)Nc1cccnc1)C(C)(C)C)N(O)C=O`, the values for the inhibition in test [1], in test [2] and in test [3] were 1.13%, 0.19% and 1.52%, respectively.
With `CCCCCN1CCC(NS(=O)(=O)c2cccc(C(=O)Nc3ccc(Cl)cc3)c2)CC1`, the figures for the inhibition in test [1], in test [2] and in test [3] were -0.5%, 1.63% and 2.4%, respectively.
In the case of `COc1ccc(CC(=O)NC(CCN2CCC3(CC2)CN(S(C)(=O)=O)c2ccccc23)c2ccc(Cl)c(Cl)c2)cc1OC` (stereo not drawn), the inhibition worked out at 3.24% in test [1], 3.56% in test [2] and 2.27% in test [3].
Regarding `O=C(Nc1cccc(OC2CCN(Cc3ccc(F)cc3)CC2)c1)c1ccc(C(F)(F)F)cc1`, the inhibition in test [1] was determined as 0.28%; in test [2] it was 0.67%; in test [3] it was 0.79%.
In the case of `CNC(=O)c1cnc(Nc2ccc(N3CCN(C)CC3)cc2)nc1Nc1cccc(OC(C)C)c1`, the inhibition is 3.75% in test [1], 1.38% in test [2] and -7.72% in test [3].
With `Cc1nc(N)nc(N)c1-c1cc(Cl)c(N)c(Cl)c1`, the figures for the inhibition in test [1], in test [2] and in test [3] were -0.04%, -0.43% and -1.52%, respectively.
Consider `CC[C@H](C)CNC(=O)c1cccc(-c2cccc(CNCC3CNCCCO3)c2)n1` (stereo partly drawn), for which the inhibition is -0.08% in test [1], -0.61% in test [2] and -0.09% in test [3].
As for `COc1ccc(CNCc2ccsc2)cc1-c1ccc(S(=O)(=O)NCCN2CCCC2)s1`, the inhibition in test [1] was found to be 8.12%; in test [2], 8.67%; in test [3], 5.77%.
On the same counts, the results for `O=C(/C=C/c1ccc(Cl)c(Cl)c1)NCCCCCN1CCCN(C(=S)Nc2ccc(Cl)c(Cl)c2)CC1` are -0.53%, -1.2% and 0.13%.
Take `Cc1cc(C(=O)Nc2ccc3c(c2)CCN3C2CCN(Cc3cc(F)cc(F)c3F)C2)no1` (stereo not drawn): the inhibition in test [1] was -0.31%; in test [2] it was 1.36%; in test [3], 5.53%.
For the compound `CN1CCN(CCCN(Cc2cccc(-c3ccc(CNCc4ccc5c(c4)OCO5)cc3)c2)C(=O)Nc2ccccc2)CC1`, the figures for the inhibition in test [1], in test [2] and in test [3] were 1.77%, 4.4% and 1.33%, respectively.
In the same order, the values of `CCCc1cc(=O)[nH]c(-n2nc(C)cc2NC(=O)C(CC)c2ccccc2)n1` (stereo not drawn) are 35%, 38.3% and 4.69%.
Turning to `COC1(C)Oc2ccc3cccc([N+](=O)[O-])c3c2C1=O` (stereo not drawn), the inhibition in test [1] was 0.18%; in test [2], -0.47%; in test [3], -0.75%.
On the same counts, the results for `O=C(Nc1ccc(-c2cccc(-c3nc4ccccc4[nH]3)c2)cc1)Nc1ccsc1` are -0.72%, 4.27% and -0.62%.
Take `COc1ccc(CNC2CCN(c3ccc(NC(=O)c4cccc(Cl)c4)cc3)CC2)cc1OC`: the figures for the inhibition in test [1], in test [2] and in test [3] were 2.25%, 1.47% and 0.61%, respectively.
With `CC(C)COc1ccc(Cl)cc1Cc1ccc(-c2nc3cc(N4CCN(C)CC4)ccc3[nH]2)o1`, the values for the inhibition in test [1], in test [2] and in test [3] were 4.56%, 1.63% and 2.01%, respectively.
In the same order, the values of `O=C(NC1CCN(c2ccnc3cc(Cl)ccc23)C1)c1ccc(F)cc1F` (stereo not drawn) are 1.51%, 5.62% and 2.89%.
With `CCCCc1ccc(C(=O)Nc2ccc3nc(N4CCN(CC)CC4)cc(C)c3c2)cc1`, the inhibition was -2.18% in test [1], -0.16% in test [2] and -1.24% in test [3].
